Screening results (PubChem)
In the library only some 2.2% were active in any assay of this set; here they are far more common.
Cardio protect = cardioprotection against H2O2-induced cell death, primary screen, uHTS, H9c2 cells, ATPLite luminescence. H9c2 cardiomyocytes, H2O2 injury protection, 2 h. protection from H2O2 cell death, % at 20 µM. hit rate 0.63% among 360,000. AID 588492, 2011;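 active = compounds giving at least 50% protection of heart cells from peroxide-induced death in the single-dose screen, raw or plate-pattern-corrected value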;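 note: 0% = DMSO wells with peroxide and 100% = DMSO wells without peroxide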
hiPSC survival = enhancers of single-cell hiPSC survival, primary screen, ATPlite luminescence; 100% = ROCK inhibitor wells, 0% = DMSO; AID 602274, 2012; hit rate 0.044% among 360,000; survival enhancement, % at 20 µM; in the data active = survival enhancement above about 18%;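 note: cells exposed to compounds for 16 hours before the ATP read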
ABCB6 inh 2 = ABCB6 transporter inhibitors, primary screen, K562-ABCB6 cells, flow cytometry, MLPCN library; ATP-binding cassette sub-family B member 6 (Homo sapiens), Q9NP58; K562-ABCB6 porphyrin accumulation, 1 h; active compounds read low; fluorescence ratio to DMSO, % at 10 µM; hit rate 0.19% among 360,000; AID 602162, 2011;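 active = fluorescence ratio to DMSO below 75%, the collection mean minus 3 SD; inconclusive = too few cells collected in the well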;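 note: signal is porphyrin accumulated inside mitochondria; 100% equals median channel fluorescence of DMSO control wells; lower ratio means ABCB6 inhibition with less porphyrin fluorescence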
Target sequence (Q9NP58 whole entry, looked up): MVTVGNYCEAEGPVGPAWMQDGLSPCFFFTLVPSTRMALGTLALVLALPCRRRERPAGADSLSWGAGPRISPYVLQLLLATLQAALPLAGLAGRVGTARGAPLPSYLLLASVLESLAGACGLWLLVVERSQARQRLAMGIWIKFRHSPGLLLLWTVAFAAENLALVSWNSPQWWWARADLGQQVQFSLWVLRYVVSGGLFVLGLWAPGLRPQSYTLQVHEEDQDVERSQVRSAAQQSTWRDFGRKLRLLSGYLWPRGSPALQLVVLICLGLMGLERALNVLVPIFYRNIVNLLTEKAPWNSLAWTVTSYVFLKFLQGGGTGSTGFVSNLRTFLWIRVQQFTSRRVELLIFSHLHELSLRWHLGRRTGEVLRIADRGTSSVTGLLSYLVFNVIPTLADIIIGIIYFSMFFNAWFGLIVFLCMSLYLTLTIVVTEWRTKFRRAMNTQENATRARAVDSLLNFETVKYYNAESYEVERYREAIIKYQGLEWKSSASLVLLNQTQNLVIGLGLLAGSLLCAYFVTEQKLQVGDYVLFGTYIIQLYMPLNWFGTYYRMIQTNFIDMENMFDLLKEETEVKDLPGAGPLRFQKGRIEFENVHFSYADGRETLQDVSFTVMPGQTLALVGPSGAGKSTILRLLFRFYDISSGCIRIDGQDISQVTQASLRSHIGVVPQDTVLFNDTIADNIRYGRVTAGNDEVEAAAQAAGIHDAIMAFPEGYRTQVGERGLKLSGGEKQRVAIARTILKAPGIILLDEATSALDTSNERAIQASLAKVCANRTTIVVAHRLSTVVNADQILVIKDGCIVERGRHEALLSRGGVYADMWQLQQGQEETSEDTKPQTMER
MIN6 prolif = inducers of MIN6 beta-cell proliferation, primary screen, ATP luminescence, uHTS; MIN6 cells proliferation, ATPlite luminescence, 48 h; cells starved in 0.2% serum; 100% = growth in 10% serum; proliferation, % at 10 µM; hit rate 0.29% among 330,000;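 active = compounds whose signal lies at least 3.5 SD above the mean of all wells on their plate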;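 note: 0% = DMSO-treated cells in low-serum medium and 100% = 10% serum control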
Myeloid diff 2 = induction of myeloid progenitor differentiation, primary screen, cell-based, flow cytometry, MLPCN library. hit rate 1% among 360,000. ER-HoxA9 myeloid progenitors, lysozyme-GFP differentiation. calls only at 10 µM;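 active = normalized GFP-positive differentiation at or above the plate's own cutoff, the solvent-only control mean plus 3 SD; inconclusive = no clear call, values can overlap the other calls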;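 note: cells exposed to compound for four days before flow analysis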
Myeloid diff CP1 = inducers of myeloid progenitor differentiation, confirmation, cell-based, GFP/Mac1 flow cytometry, cherry pick 01 | shares compounds with Myeloid diff 2 | ER-HoxA9 myeloid progenitors, GFP/Mac1 double-positive flow | calls only | hit rate 2% among 2,300;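 active = share of green or green-and-red cells above 9 and 9% in run 1 or 4 and 3% in run 2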
GFP autofluor = flagged as fluorescent in myeloid differentiation counter-screen; hit rate 7.4% among 2,300; shares compounds with Myeloid diff 2; fluorescence response, % (concentration not given with the values); ER-HoxA9 myeloid progenitors, no estrogen, GFP autofluorescence flow cytometry; vehicle wells 0%, positive control 100%;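 active = over 5% cells positive for green fluorescent reporter, or over 2% positive for both it and APC stain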;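 note: range taken on the double positive population between DMSO and positive control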
The depositor's hits bear a star.

What do the screens show for `O=C(NC(=S)Nc1ccc(Cc2ccncc2)cc1)c1ccccc1`?
Cardio protect: -2; hiPSC survival: -2; ABCB6 inh 2: 94; MIN6 prolif: -3; Myeloid diff 2: active; Myeloid diff CP1: inactive; GFP autofluor: 5.4*

What do the screens show for `CC1=NN(c2ccccc2C)C(=O)C1`?
Cardio protect: -6; hiPSC survival: 2; ABCB6 inh 2: 102; Myeloid diff 2: inactive; Myeloid diff CP1: inactive; GFP autofluor: 0

Results for COc1ccc(-c2nn(-c3ccccc3)cc2/C=N/Nc2ccc(S(N)(=O)=O)cc2[N+](=O)[O-])cc1OC ?
Cardio protect: 14; hiPSC survival: 4; ABCB6 inh 2: 98; MIN6 prolif: -4; Myeloid diff 2: inactive; Myeloid diff CP1: inactive; GFP autofluor: 0

Results for COCc1cc(Sc2ccc(Cl)cc2)nc(-c2ccccc2)n1 ?
Cardio protect: -25; hiPSC survival: 0; ABCB6 inh 2: 101; MIN6 prolif: -3; Myeloid diff 2: inactive

How did COc1cc(S(=O)(=O)N2CCC(c3nc4ccccc4s3)CC2)ccc1S(=O)(=O)N1CC(C)CC(C)C1 (configuration not stated) do in these assays?
Cardio protect: 2; hiPSC survival: -3; ABCB6 inh 2: 110; MIN6 prolif: -5; Myeloid diff 2: inactive; Myeloid diff CP1: inactive; GFP autofluor: 1

How did CC1(C)OC(=O)N(CCc2ccccc2)C1(C)O (configuration not stated) do in these assays?
Cardio protect: 1; hiPSC survival: 0; ABCB6 inh 2: 101; MIN6 prolif: 2; Myeloid diff 2: inactive; Myeloid diff CP1: inactive; GFP autofluor: 0

Results for COc1ccc(-c2noc(CCC(=O)N3CCN(c4cccc(C(F)(F)F)c4)CC3)n2)cc1 ?
Cardio protect: -10; hiPSC survival: 0; ABCB6 inh 2: 92; MIN6 prolif: -4; Myeloid diff 2: active; Myeloid diff CP1: inactive; GFP autofluor: 0

What do the screens show for `N#C/C(=C\N1CCN(Cc2ccc3c(c2)OCO3)CC1)c1nc2ccccc2s1`?
Cardio protect: -6; hiPSC survival: 0; ABCB6 inh 2: 214; MIN6 prolif: -5; Myeloid diff 2: inactive; Myeloid diff CP1: active; GFP autofluor: 0

How did COc1cc(CNc2ccc(N3CCN(C(C)=O)CC3)cc2)ccc1OCc1ccc(F)cc1 do in these assays?
Cardio protect: -18; hiPSC survival: -1; ABCB6 inh 2: 95; Myeloid diff 2: inactive; Myeloid diff CP1: inactive; GFP autofluor: 0

Results for O=C(Nc1ccccc1C(=O)N1CCN(c2cccc(Cl)c2)CC1)C1=CSCCO1 ?
Cardio protect: -7; hiPSC survival: 0; ABCB6 inh 2: 97; MIN6 prolif: -1; Myeloid diff 2: inactive

Results for O=C(c1cccc(Cl)c1)N1CCC(=O)N(C(COCc2cccc(Cl)c2)Cc2ccccc2)CC1 (configuration not stated) ?
Cardio protect: -3; hiPSC survival: -1; ABCB6 inh 2: 93; MIN6 prolif: -7; Myeloid diff 2: inactive

How did Cc1cccc(C)c1NC(=O)Cn1cnc2c(=O)n(C)c(=O)n(C)c21 do in these assays?
Cardio protect: 1; hiPSC survival: 2; ABCB6 inh 2: 93; MIN6 prolif: -2; Myeloid diff 2: inactive

What do the screens show for `CC1(C)CC(=O)C(C=NCCN2CCN(C(=S)NC3CCCCC3)CC2)=C(O)C1`?
Cardio protect: 5; hiPSC survival: 4; ABCB6 inh 2: 96; MIN6 prolif: -1; Myeloid diff 2: inactive

Results for Cc1ccc(S(=O)(=O)NC2CC2)cc1 ?
Cardio protect: -1; hiPSC survival: 0; ABCB6 inh 2: 110; MIN6 prolif: -2; Myeloid diff 2: inactive

Results for COc1ccc([C@H]2C[C@H](n3cc(COC(=O)c4ccccc4)nn3)[C@@H](O)CN2C(=O)C2CCCCC2)cc1 ?
Cardio protect: -8; hiPSC survival: -1; ABCB6 inh 2: 93; Myeloid diff 2: inactive; Myeloid diff CP1: inactive; GFP autofluor: 0

Results for CCn1c(C(=O)N2CCCC(C(=O)NCCCc3ccccc3)C2)cc2sccc21 (configuration not stated) ?
Cardio protect: -2; hiPSC survival: -1; ABCB6 inh 2: 89; MIN6 prolif: 1; Myeloid diff 2: inactive

How did CS(=O)(=O)c1ccc2nc(NC(=O)CS(=O)(=O)Cc3ccccc3)sc2c1 do in these assays?
Cardio protect: 0; hiPSC survival: -2; ABCB6 inh 2: 88; MIN6 prolif: -2; Myeloid diff 2: active; Myeloid diff CP1: inactive; GFP autofluor: 0

What do the screens show for `COc1ccc(S(=O)(=O)N2CCCN(C)CC2)cc1`?
Cardio protect: 0; hiPSC survival: -1; ABCB6 inh 2: 100; MIN6 prolif: 1; Myeloid diff 2: inactive

How did CCCCn1cc([N+](=O)[O-])nc1C do in these assays?
Cardio protect: 5; hiPSC survival: 0; ABCB6 inh 2: 99; MIN6 prolif: 3; Myeloid diff 2: inactive

How did COc1cccc(CN2CCNC(=O)C2CC(=O)NCc2cn3cccc(C)c3n2)c1OC (configuration not stated) do in these assays?
Cardio protect: -2; hiPSC survival: 2; ABCB6 inh 2: 103; MIN6 prolif: 2

What do the screens show for `CO/N=C(\CS(=O)(=O)Cc1ccc(OC)cc1)c1ccc(Cl)cc1`?
Cardio protect: -6; hiPSC survival: 1; ABCB6 inh 2: 93; MIN6 prolif: -1; Myeloid diff 2: inactive; Myeloid diff CP1: inactive; GFP autofluor: 3

What do the screens show for `CCOc1ccc(Nc2oc(-c3ccco3)nc2C#N)cc1`?
Cardio protect: -6; hiPSC survival: 1; ABCB6 inh 2: 106; MIN6 prolif: -1; Myeloid diff 2: active; Myeloid diff CP1: inactive; GFP autofluor: 0

Results for CC1CC(C)(C)NC(=S)N1CCCC(=O)NCc1ccccc1 (configuration not stated) ?
Cardio protect: -3; hiPSC survival: 1; ABCB6 inh 2: 100; MIN6 prolif: -4; Myeloid diff 2: inactive; Myeloid diff CP1: inactive; GFP autofluor: 0

Results for CC(=O)N1CCc2cc(NS(=O)(=O)c3cccs3)ccc21 ?
Cardio protect: 7; hiPSC survival: 2; ABCB6 inh 2: 94; MIN6 prolif: -1; Myeloid diff 2: inactive

Results for Cc1ccc2ccc(C(Nc3ccccc3)c3ccccc3)c(O)c2n1 (configuration not stated) ?
Myeloid diff 2: inactive

Results for CCNCCNC(=O)c1c(O)c2cccc3c2n(c1=O)CCC3 ?
Cardio protect: -3; hiPSC survival: 8; ABCB6 inh 2: 121; MIN6 prolif: 1; Myeloid diff 2: inactive; Myeloid diff CP1: inactive; GFP autofluor: 0
